Only some compounds are listed: those with a hit (about 11% of all), similar ones and a draw of the others.
G9a inh: qHTS Assay for Inhibitors of Histone Lysine Methyltransferase G9a; Histone-lysine N-methyltransferase EHMT2 (Homo sapiens), Q96KQ7; G9a H3K9 monomethylation, AlphaScreen, 2 h; Potency, µM (highest dose often 102 µM), for inactives: at the top dose activity, negative = inhibition, actives largely listed as inhibitors; 350,000 tested, 8.8% active; AID 504332, 2011; note: potency is the fitted concentration of half-maximal effect; % is set by controls: 0 for no effect and ±100 for the full control effect; nearly all actives have a fitted effect of over 75% in size
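Methyltransferase reactions run at room temperature for 2 h (20 nM enzyme, 500 nM biotin-H3K9 peptide, 20 uM SAM) after a 15 min compound preincubation; product detected by AlphaScreen beads and anti-H3K9me1 antibody.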
Tau fibril ThT: qHTS for Inhibitors of Tau Fibril Formation, Thioflavin T Binding; Microtubule-associated protein tau (Homo sapiens), P10636; recombinant tau K18 P301L, heparin-induced fibrillization, ThT fluorescence; Potency, µM (highest dose often 57.4 µM), inactives show at the top dose activity, negative = inhibition, actives largely listed as inhibitors; 270,000 tested, 2.1% active; AID 1460, 2008; note: potency is the fitted concentration of half-maximal effect; % is set by controls: 0 for no effect and ±100 for the full control effect; nearly all actives have a fitted effect of over 55% in size
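ThT emission at 510 nm, taken 1 hr after adding 30 uM dye, quantifies aggregates formed when 20 uM heparin acts on human tau K18 P301L for 6 hr at 37 C.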
FBPA coupling cs: qHTS Assay for Inhibitors of Fructose-1,6-bisphosphate Aldolase from Giardia Lamblia: Coupling assay counterscreen. coupling enzyme system counterscreen, AmpLite Red fluorescence. activity change, negative = inhibition, % at 58.2 µM, hits read low. 290,000 tested, 0.67% active; in the data active = activity change below about -30%; note: % is set by controls: 0 for no effect and ±100 for the full control effect
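Coupling enzymes only (glyceraldehyde-3-phosphate) + compound, at 57.5 uM final, 10 min RT; add substrate/coupling/AmpLite Red mix, 20 min RT; fluorescence ex 525/em 598 nm. Actives flag coupling-system interference.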
Tau fibril FP: qHTS for Inhibitors of Tau Fibril Formation, Fluorescence Polarization. AID 1468, 2008. Microtubule-associated protein tau (Homo sapiens), P10636. Potency, µM (doses to about 57.7 µM), without a hit: at the highest dose activity, negative = inhibition, usual class: inhibitors. K18 P301L tau heparin fibrillization, Alexa594 FP, 6 h. 280,000 tested, 0.39% active; note: potency is the fitted concentration of half-maximal effect; % is set by controls: 0 for no effect and ±100 for the full control effect; nearly all actives have a fitted effect of over 55% in size
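FP of Alexa 594-tau after heparin (20 uM) induction. Substrate: human K18 P301L, 15 uM unlabeled, 0.24 uM labeled. Buffer 100 mM sodium acetate pH 7. 6 hr, 37 C.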
Sfp inh: qHTS Assay for Inhibitors of Bacillus subtilis Sfp phosphopantetheinyl transferase (PPTase); Biochemical Sfp PPTase activity, qHTS; Potency, µM, without a hit: largest response in the series, negative = inhibition, hits mostly inhibitors; 310,000 tested, 3.5% active; AID 1490, 2009;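 note: the enzyme is Sfp with the accession as filed and its product quenches rhodamine fluorescence; potency is the fitted concentration of half-maximal effect; 0% = enzyme reaction without inhibitor and -100% = no enzyme wells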
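Buffer: 50 mM Hepes-Na pH 7.6, 10 mM MgCl2, 0.01% Nonidet P-40, 0.01% BSA. Enzyme 15 nM, pre-exposed to compound 15 min; substrates then added and fluorescence change tracked over 30 min.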
Tau fluor cs: Counterscreen qHTS for Inhibitors of Tau Fibril Formation, Fluorescence Polarization | tau K18 P301L Alexa594 fluorescence, heparin fibrillization | Potency, µM (series often up to 57.7 µM), inactives show at the highest dose activity change, negative = decrease | 280,000 tested, 0.93% active | AID 1463, 2008; note: potency is the fitted concentration of half-maximal effect; % is set by controls: 0 for no effect and ±100 for the full control effect; nearly all actives have a fitted effect of over 55% in size
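Human tau K18 P301L (15 uM unlabeled, 0.24 uM Alexa 594-labeled) in 100 mM sodium acetate pH 7 with 20 uM heparin, 6 hr at 37 C. ThT 30 uM added, 1 hr ambient; Alexa 594 FP and total fluorescence read at 555/632 nm.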
Sfp PPTase conf: Confirmation qHTS Assay for Inhibitors of Bacillus subtilis Sfp phosphopantetheinyl transferase (PPTase) | AID 2701, 2010 | shares compounds with Sfp inh | 380 tested, 79% active | Potency, µM (titrated, usually from 114 µM), without a hit: at the highest dose activity change, negative = inhibition, hits mostly inhibitors | Sfp PPTase enzymatic assay, qHTS titration;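 note: potency is the fitted concentration of half-maximal effect; plate controls were uninhibited Sfp reaction for no effect and no enzyme control for full effect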
Sfp gel assay: Gel-Based Assay for Inhibitors of Bacillus subtilis Sfp phosphopantetheinyl transferase (PPTase); 210 tested, 20% active; Potency, µM, most hits filed as inhibitors; purified Sfp, gel-based phosphopantetheinylation read-out; shares compounds with Sfp inh;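 active = potency below 100 µM; inconclusive = dose-dependent response but potency above 100 µM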;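 note: band intensities scaled against SCH202676 control wells before curve fitting; potency is an IC50 for inhibitors of Sfp transfer activity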
CASP1 redox cat: Concentration-Response Counterscreen for Redox Active Inhibitors of Caspase-1: Catalase; shares compounds with FBPA coupling cs; caspase-1 Ac-WEHD-AFC fluorescence rate, catalase buffer; Potency, µM (series often up to 57.5 µM), without a hit: top-dose activity change, negative = inhibition, most hits filed as inhibitors; 30 tested, under 10 active; AID 888, 2007; active = well fitted inhibition curve with a large enough effect in the main read-out, with a control signal flat; inconclusive = small, poorly fitted or top-dose-only effect, or a change in a side signal; inactive = no such curve, though single readings can be large or run the other way
Casp1 confirm: Confirmation Concentration-Response Assay for Allosteric/Competitive Inhibitors of Caspase-1; shares compounds with FBPA coupling cs; purified caspase-1, fluorogenic substrate cleavage; Potency, µM (highest dose often 57.5 µM), for the others: at the highest dose activity change, negative = inhibition, actives largely listed as inhibitors; 60 tested, 20% active; active = well fitted inhibition curve with a large enough effect in the main read-out, with a control signal flat; inconclusive = small, poorly fitted or top-dose-only effect, or a change in a side signal; inactive = no such curve, though single readings can be large or run the other way
CASP7 inh CRC: Confirmation Concentration-Response Assay for Allosteric/Competitive Inhibitors of Caspase-7; shares compounds with FBPA coupling cs; recombinant caspase-7, fluorogenic substrate cleavage; Potency, µM (doses to about 57.5 µM), without a hit: at the highest dose activity change, negative = inhibition, hits mostly inhibitors; 60 tested, under 10 active; AID 897, 2007; active = well fitted inhibition curve with a large enough effect in the main read-out, with a control signal flat, not every such curve was filed as active; inconclusive = small, poorly fitted or top-dose-only effect, or a change in a side signal; inactive = no such curve, though single readings can be large or run the other way
CASP7 redox cys: Concentration-Response Counterscreen for Redox Active Inhibitors of Caspase-7: Cysteine; shares compounds with FBPA coupling cs; caspase-7 enzyme with cysteine, fluorogenic substrate, redox counterscreen; AID 908, 2007; 60 tested, under 10 active; Potency, µM (series often up to 57.5 µM), inactives show at the highest dose activity change, negative = inhibition, hits mostly inhibitors; active = well fitted inhibition curve with a large enough effect in the main read-out, with a control signal flat; inconclusive = small, poorly fitted or top-dose-only effect, or a change in a side signal; inactive = no such curve, though single readings can be large or run the other way
CASP7 redox cat: Concentration-Response Counterscreen for Redox Active Inhibitors of Caspase-7: Catalase; shares compounds with FBPA coupling cs; Caspase-7 Ac-DEVD-AFC fluorescence rate, catalase buffer; Potency, µM (titrated, usually from 57.5 µM), for the others: at the highest dose activity, negative = inhibition, actives largely listed as inhibitors; 30 tested, under 10 active; AID 909, 2007; active = well fitted inhibition curve with a large enough effect in the main read-out, with a control signal flat; inconclusive = small, poorly fitted or top-dose-only effect, or a change in a side signal; inactive = no such curve, though single readings can be large or run the other way
Casp1 cysteine: Concentration-Response Counterscreen for Redox Active Inhibitors of Caspase-1: Cysteine; shares compounds with FBPA coupling cs; recombinant caspase-1, fluorogenic substrate, cysteine buffer; Potency, µM (highest dose often 57.5 µM), for inactives: top-dose activity change, negative = inhibition, usual class: inhibitors; 60 tested, under 10 active; AID 929, 2007; active = well fitted inhibition curve with a large enough effect in the main read-out, with a control signal flat; inconclusive = small, poorly fitted or top-dose-only effect, or a change in a side signal; inactive = no such curve, though single readings can be large or run the other way
Numbers without * were called inactive; ! = repeats disagree; [ ] = another dose, or the depositor's remark. Unless noted, calls come from the whole dose curve; as a rule, active = well fitted curve in the direction sought with a large enough effect; inconclusive = small, poorly fitted or top-dose-only effect, or another doubt; inactive = no such curve, though single readings can be large; an effect the other way counts as inactive or inconclusive.

For Cn1ncnc2c(=O)n(C)c(=O)nc1-2 the results were G9a inh 13µM*, Tau fibril ThT 11µM*, FBPA coupling cs -94*, Tau fibril FP inconclusive, Sfp inh inconclusive, Tau fluor cs -11%, CASP1 redox cat 1.1µM*, Casp1 confirm 2µM*, CASP7 inh CRC 4µM*, CASP7 redox cys -17%, CASP7 redox cat inconclusive and Casp1 cysteine -15%.
O=C(N[C@H]1CN2CCC1CC2)c1ccc(Cl)cc1 was read as G9a inh inconclusive, Tau fibril ThT 1%, FBPA coupling cs 3, Tau fibril FP -7%, Sfp inh -18% and Tau fluor cs -3%.
S=c1[nH]nc(-c2ccco2)n1Cc1ccccc1 was read as G9a inh inconclusive, Tau fibril ThT -3%, FBPA coupling cs -6, Tau fibril FP 7%, Sfp inh 23% and Tau fluor cs -1%.
For C[C@]12Cc3cn4c(nc3C=C1CC[C@H]1[C@@H]2CC[C@@]2(C)[C@H]1CC[C@@]2(O)C#N)nc1ccccc14 the results were Casp1 confirm inconclusive, CASP7 inh CRC inconclusive, CASP7 redox cys inconclusive and Casp1 cysteine inconclusive.
CCOC(=O)C1=CC(=C2C(=O)N(CC)C(=S)N(CC)C2=O)c2ccccc2O1 was read as G9a inh 25µM*, Tau fibril ThT inconclusive, FBPA coupling cs 1, Tau fibril FP inconclusive, Sfp inh 50µM*, Tau fluor cs -29%, Sfp PPTase conf 59µM* and Sfp gel assay inactive.
Cc1cc(O)c(CN2CCN(c3ccccc3)CC2)cc1C was read as G9a inh 22%[12.7 µM], Tau fibril ThT -11%, FBPA coupling cs 5, Tau fibril FP -2%, Sfp inh 15% and Tau fluor cs -13%.
CCc1ccc(N2C(=O)CC(=O)NC2=O)cc1 was read as G9a inh inconclusive, FBPA coupling cs 1 and Sfp inh 13%.
For CNC(C)Cc1ccccc1OC (configuration not stated) the results were G9a inh 6%[59 µM], Tau fibril ThT 2%, FBPA coupling cs -3, Tau fibril FP 3%, Sfp inh 4% and Tau fluor cs 0%.
COc1cc(/C=C2\C(=O)NC(=O)N(c3ccccc3)C2=O)cc(OC)c1OC was read as G9a inh inconclusive, Tau fibril ThT inconclusive, FBPA coupling cs 1, Tau fibril FP -13%, Sfp inh inconclusive and Tau fluor cs -22%.
`O=c1[nH]c(=O)n(Cc2ccccc2)c(O)c1/C=C1\C=Nc2ccccc21` gave G9a inh -45%, Tau fibril ThT inconclusive, FBPA coupling cs -5, Tau fibril FP inconclusive, Sfp inh inconclusive and Tau fluor cs inconclusive.
Screening COc1cc2c(cc1O)-c1c(O)c(OC)cc3c1[C@H](C2)N(C)CC3 returned Tau fibril ThT 28µM*, FBPA coupling cs -28, Tau fibril FP inconclusive, Sfp inh inconclusive, Tau fluor cs inconclusive, Casp1 confirm -14%, CASP7 inh CRC -5%, CASP7 redox cys -6% and Casp1 cysteine 3%.
For CN(C)[C@@H]1C(=O)C(C(N)=O)=C(O)[C@]2(O)C(=O)C3=C(O)c4c(O)cccc4[C@@](C)(O)[C@H]3[C@H](O)[C@@H]12 the results were G9a inh 5µM*, FBPA coupling cs -7 and Sfp inh -2%.
CC(C)(O)[C@H]1O[C@H]2CC[C@@]3(C)[C@@](O)(CC[C@H]4Cc5c([nH]c6ccccc56)[C@@]43C)C2=CC1=O was read as G9a inh 32µM*, Tau fibril ThT -14%, FBPA coupling cs -5, Tau fibril FP inconclusive, Sfp inh 11% and Tau fluor cs inconclusive.

Screens (PubChem BioAssay)
